Gal4-VP16 FLuc – VP16 counterscreen qHTS for inhibitors of ROR gamma transcriptional activity; Drosophila S2 Gal4-VP16 UAS-luciferase, luminescence, 20 h; Potency, µM (highest dose often 53.6 µM), for inactives: at the highest dose activity, negative = inhibition, actives largely listed as inhibitors; 310,000 compounds, 3.5% hits; AID 2546, 2010;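 further: Gal4-VP16 expression switched on by copper sulfate through the metallothionein promoter; potency means the concentration at half of the fitted maximal effect; nearly all actives have a fitted effect of over 50% in size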
LDHA inh – qHTS assay for inhibitors of human lactate dehydrogenase | purified LDHA, NADH/diaphorase-resazurin fluorescence; stronger effect = lower value | L-lactate dehydrogenase A chain (Homo sapiens), P00338 | 480,000 compounds, 0.15% hits | activity change, % (values are at about 110 or 230 µM); in the data active means activity change below about -30%; inconclusive means mostly about -25% to -30%;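 further: plate controls were DMSO wells for no effect and wells without enzyme for full effect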
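Enzyme activity of human lactate dehydrogenase 5 (2 nM; 0.06 mM NADH, 0.2 mM pyruvate, 5 min, RT) is measured via a resazurin/diaphorase fluorescence readout of residual NADH.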
IL1B secr inh – qHTS for Inhibitors of Inflammasome Signaling: IL-1-beta AlphaLISA Primary Screen; THP-1 LPS/ATP IL-1B secretion, AlphaLISA, 16 h; stronger effect = lower value; activity change, % at 57.5 µM; 360,000 compounds, 4.7% hits; in the data active means activity change below about -50%; inconclusive means mostly about -30% to -49%
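THP-1 cells pretreated 1 hr with compounds (up to 57.5 uM final), then stimulated with LPS (250 ng/mL final) plus ATP (1.25 mM final); secreted IL-1B measured by AlphaLISA after 16 hr, decreased signal indicating inhibition.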
DT40 TDP1 CPT – qHTS for Inhibitors of human tyrosyl-DNA phosphodiesterase 1 (TDP1): qHTS in cells in presence of CPT | chicken DT40 Tdp1-/-;hTDP1 cells + 20 nM CPT, ATP luminescence, 48 h | 420,000 compounds, 12% hits | Potency, µM (series often up to 46.2 µM), for inactives: at the highest dose activity change, negative = growth inhibition, most hits filed as inhibitors; further: potency means the concentration at half of the fitted maximal effect; nearly all actives have a fitted effect of over 55% in size
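Cell growth measured by CellTiter-Glo luminescence after a minimum 48 h, 37 C compound exposure with 20 nM CPT in Tdp1-knockout DT40 cells stably expressing hTDP1, seeded 400/well; qHTS titration format.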
RORg inh – qHTS for inhibitors of ROR gamma transcriptional activity; 310,000 compounds, 5.4% hits; Nuclear receptor ROR-gamma (Mus musculus), P51450; Drosophila S2 Gal4-RORgamma UAS-luciferase reporter, 20 h; Potency, µM (titrated, usually from 53.6 µM), without a hit: top-dose activity change, negative = inhibition, most hits filed as inhibitors; further: potency means the concentration at half of the fitted maximal effect; nearly all actives have a fitted effect of over 60% in size
Target sequence (P51450 whole entry, looked up, the tested form may be a part): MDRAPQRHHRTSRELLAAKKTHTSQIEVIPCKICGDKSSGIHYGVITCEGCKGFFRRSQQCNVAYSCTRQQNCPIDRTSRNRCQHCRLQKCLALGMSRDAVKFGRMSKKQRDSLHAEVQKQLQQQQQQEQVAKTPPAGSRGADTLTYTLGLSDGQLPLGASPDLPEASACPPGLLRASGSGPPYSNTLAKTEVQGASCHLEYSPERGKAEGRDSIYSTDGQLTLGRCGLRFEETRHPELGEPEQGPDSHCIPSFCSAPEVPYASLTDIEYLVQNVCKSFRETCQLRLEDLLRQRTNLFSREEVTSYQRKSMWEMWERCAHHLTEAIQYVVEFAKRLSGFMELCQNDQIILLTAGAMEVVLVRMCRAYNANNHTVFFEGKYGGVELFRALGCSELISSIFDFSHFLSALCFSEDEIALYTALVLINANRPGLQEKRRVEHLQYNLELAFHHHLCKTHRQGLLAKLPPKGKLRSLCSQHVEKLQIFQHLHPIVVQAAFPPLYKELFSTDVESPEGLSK
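Luciferase reporter read in Schneider cells carrying Gal4-RORγ (mouse) and UAS-Photinus luciferase; cells given compound 1 h before 700 uM copper sulfate induction, then incubated 20 h at ambient temperature.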
TDP1 cell noCPT – qHTS for Inhibitors of human tyrosyl-DNA phosphodiesterase 1 (TDP1): qHTS in cells in absence of CPT | DT40 Tdp1-/- hTDP1 cells, no CPT, ATP luminescence, 48 h | Potency, µM (series often up to 46.2 µM), inactives show at the top dose activity change, negative = growth inhibition, hits mostly inhibitors | 420,000 compounds, 15% hits; further: potency means the concentration at half of the fitted maximal effect; nearly all actives have a fitted effect of over 55% in size
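Growth kinetics read by CellTiter-Glo luminescence after ≥48 hr at 37 °C. Cells: DT40 Tdp1-/- stably carrying human TDP1, 400 per well, compound exposure in the absence of CPT (DMSO vehicle).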
The depositor's hits bear a star; i = inactive; ? = inconclusive; / = not tested or not shown; [ ] = dose if it differs, or a comment. Rows were chosen to be rich in hits. Some 18% of all compounds tested hit in one or more screens of this group. Unless noted, the call rests on the fitted dose curve; in most records, active means well fitted curve in the direction sought with a large enough effect; inconclusive means small, poorly fitted or top-dose-only effect, or another doubt; inactive means no such curve, though single readings can be large; an effect the other way counts as inactive or inconclusive. Unless noted, on the % scale 0 is the no-effect control and ±100 the full control effect.

SMILES	Gal4-VP16 FLuc	LDHA inh	IL1B secr inh	DT40 TDP1 CPT	RORg inh	TDP1 cell noCPT
O=C(NC1CCN(S(=O)(=O)c2ccc(F)cc2)CC1)c1ccc(F)cc1	-14.8%	-10.1	-53.7*	-0.8%	1.0%	5.1%
Cc1ccc(-c2csc3ncn(CC(=O)c4cc(C)n(C5CC5)c4C)c(=O)c23)s1	/	4.9	/	/	/	/
CC(Nc1ccc([N+](=O)[O-])cn1)c1nc2ccccc2n1C(F)F (stereo unspecified)	/	16.5	/	/	/	/
O=C1CN(C(=O)Cn2cnc3c(Cl)cc(Cl)cc3c2=O)c2ccccc2N1	/	0.5	/	/	/	/
C/C(=N/NC(=O)c1cc(-c2ccccc2)nc2c(Cl)cccc12)c1cccnc1	11.2µM*	-10.4	-0.8	10.1%	17.8µM*	-27.8%
N#Cc1ccsc1NC(=O)CCc1ccccc1	?	-11.8	53.0	?	?	20.6µM*
Cc1ccc(NC(=O)CN(C(=O)N2CCN(C)CC2)S(=O)(=O)c2ccc(C)cc2)cc1	/	-1.3	-13.7	-6.8%	/	-5.1%
CCN(CC)c1nc2ccccc2nc1C(=O)Nc1cc(F)ccc1F	/	3.9	/	/	/	/
CCCN(CCC)c1nc2ccccc2nc1C(C#N)C(=O)OCCOC (stereo unspecified)	7.5%	1.1	-62.4*	?	-30.9%	23.1µM*
CCOc1ccccc1NC(=O)C(OC(=O)c1ccc(N(C)C)cc1)c1ccccc1 (stereo unspecified)	-19.8%	-6.7	17.1	0.581µM*	5.5%	?
COc1ccc2ccccc2c1/C=C(/C#N)C(=O)Nc1ccccc1C(F)(F)F	/	21.5	/	/	/	/
COc1ccc(C(=O)N/C(=C\c2ccc(-c3cccc(Cl)c3)o2)C(=O)NC(C)(C)C)cc1	/	5.0	/	/	/	/
COc1ccc(C(=O)NC2CCCCCC2)cc1C	/	4.0	/	/	/	/
O=C(O)c1cc2n(n1)C(C(F)(F)F)CC(c1ccco1)N2 (stereo unspecified)	-6.0%	0.0	16.7	5.7%	2.0%	1.3%
CCCc1nc2ccccc2n2c(-c3ccccc3)c3c(=O)n(C)c(=O)n(C)c3c12	/	-1.0	/	13µM*	/	?
COc1ccc(-c2oc3ccc(-c4cc(OC)c(OC)c(OC)c4)cc3c2C#Cc2ccccn2)cc1	/	-0.1	-1.8	18.4µM*	/	?
Cc1ccc(C)c(-c2nnc(NC(=O)CCS(=O)(=O)c3ccccc3)o2)c1	/	0.0	5.9	?	/	?
Cc1cc(C)cc(NC(=O)CSc2nc3ccncc3[nH]2)c1	2.5%	-7.6	26.8	6.51µM*	16.4%	16.4µM*
CCOC(=O)c1csc(NC(=O)c2cc(OC)c(OC)c(OC)c2)n1	-10.6%	-4.2	-53.9*	?	-8.6%	?
Fc1ccc(-c2nnc(NC3=NCCCCC3)o2)cc1	?	-1.9	10.9	?	2.82µM*	13µM*
Cc1oc(-c2ccccc2Cl)nc1CSCC(=O)N1CCCC1	0.4%[0.365 µM]	-4.4	-20.8	?	-22.6%	13µM*
COc1ccc(Cn2c(SCc3ccccc3C)nc3cc(OC)c(OC)cc3c2=N)cc1	22.4µM*	/	/	/	?	/
COC(=O)C(OC(=O)c1[nH]c(C)c(C(C)=O)c1C)c1ccccc1Cl (stereo unspecified)	/	12.6	/	/	/	/
COc1ccc(OC)c(S(=O)(=O)Nc2cc3c4c(c2)CC(=O)N4CCC3)c1	/	2.7	43.1	?	/	14.6µM*
N#CC1=C(N)Oc2c(oc(CO)cc2=O)C1c1cccc(Oc2ccccc2)c1 (stereo unspecified)	/	0.9	/	/	/	/
SMILES	Gal4-VP16 FLuc	LDHA inh	IL1B secr inh	DT40 TDP1 CPT	RORg inh	TDP1 cell noCPT
COc1ccc([C@@H]2c3c(C)nn(-c4ccccc4)c3NC(=O)[C@H]2NC(=O)c2ccc(Cl)cc2)cc1	/	3.7	/	/	/	/
CCOC(=O)C=C(C(=O)OCC)C(=O)OCC	3.6%	0.3	6.5	4.61µM*	-26.9%	4.61µM*
CCOC(=O)N1CCC(N2Cc3cccc(C(=O)NC(C)c4ccc5c(c4)OCCO5)c3C2=O)CC1 (stereo unspecified)	-5.3%	-4.3	-21.8	?	-7.1%	23.1µM*
O=c1cc(CN2CCN(S(=O)(=O)c3cccc(Cl)c3)CC2)c2ccc(O)cc2o1	/	3.2	0.8	?	/	18.4µM*
C=CCSc1ccccc1NC(=O)c1cc(C)c(C)s1	/	-0.5	/	/	/	/
CC(=O)CSc1nc(N)c(C#N)c(-c2cccs2)c1C#N	3.4%	-10.4	9.3	20.6µM*	27.6%	13µM*
Cc1ccc(-c2csc(NC(=O)CSc3nc(C)cs3)n2)cc1	-0.8%	-1.2	-14.8	?	-20.8%	16.4µM*
C=CCn1c(-n2nc(CC)cc2CC)nc2c1c(=O)[nH]c(=O)n2C	/	-5.5	/	/	/	/
Cc1cccn2c(=O)c3cc(C(=O)NC(C)c4ccccc4)c(=N)n(CCCn4ccnc4)c3nc12 (stereo unspecified)	-8.6%	1.6	-83.5*	?	1.4%	?
Cc1cc(C)c2cc(C(=O)O)[nH]c2c1	/	8.5	/	/	/	/
O=C1CC(=C(c2ccccc2)c2ccccc2)C(=O)N1CCCCN1CCN(c2cccc(Cl)c2)CC1	-0.3%	3.1	?	14.6µM*	18.7%	18.4µM*
CC1CCN(c2nc3c(S(=O)(=O)c4ccccc4)nnn3c3ccc(Cl)cc23)CC1	/	3.4	/	16.4µM*	/	18.4µM*
C#CCN1CCN(CC(=O)Nc2cccc(F)c2)CC1	/	-5.0	/	/	/	/
COCCCNC(=S)NNC(=O)c1cc(C2CC2)nc2ccccc12	?	-4.3	i	8.5%	2.82µM*	-0.1%
O=C(O)C(c1c[nH]c2ccc(Cl)cc12)N1CCN(Cc2ccc(Cl)cc2Cl)CC1 (stereo unspecified)	/	-4.4	/	/	/	/
O=C(O)/C(=C/c1ccncc1)NC(=O)c1ccccc1	/	2.5	/	/	/	/
CC1CCCCC1NC(=O)CCCn1c(=S)[nH]c2ccccc2c1=O (stereo unspecified)	12.1%	-4.1	11.0	-18.3%	?	-21.1%

Screening data deposited in PubChem BioAssay by National Center for Advancing Translational Sciences (NCATS).
